# BH1578 lux ind = induces V. cholerae light production without autoinducers; V. cholerae BH1578 lux reporter, luminescence, 6 h; activation, % at 18.7 µM; 0.16% of 350,000 active; in the data active means activation mostly above about 9.7%, no sharp cut-off; inconclusive means no clear call, values can overlap the other calls; inactive means mostly below about 3.7%
# BoNT-F LC inh = blocks Botulinum neurotoxin F light chain protease; 0.22% of 360,000 active; inhibition, % at 10 µM; Multiplex microsphere protease cleavage assay, flow cytometry; AID 588497; in the data active means inhibition above about 35%, passing the limit was not always enough; inconclusive means no clear call, values can overlap the other calls; further: plate controls were buffer without enzyme for full effect and enzyme alone for no effect
# Anthrax LF inh2 = anthrax lethal factor protease inhibition. multiplex microsphere protease cleavage assay, LF. inhibition, % at 10 µM. 0.12% of 360,000 active. AID 588501; further: plate controls were buffer without enzyme for full effect and enzyme alone for no effect
# Target sequence (P15917 whole entry, looked up): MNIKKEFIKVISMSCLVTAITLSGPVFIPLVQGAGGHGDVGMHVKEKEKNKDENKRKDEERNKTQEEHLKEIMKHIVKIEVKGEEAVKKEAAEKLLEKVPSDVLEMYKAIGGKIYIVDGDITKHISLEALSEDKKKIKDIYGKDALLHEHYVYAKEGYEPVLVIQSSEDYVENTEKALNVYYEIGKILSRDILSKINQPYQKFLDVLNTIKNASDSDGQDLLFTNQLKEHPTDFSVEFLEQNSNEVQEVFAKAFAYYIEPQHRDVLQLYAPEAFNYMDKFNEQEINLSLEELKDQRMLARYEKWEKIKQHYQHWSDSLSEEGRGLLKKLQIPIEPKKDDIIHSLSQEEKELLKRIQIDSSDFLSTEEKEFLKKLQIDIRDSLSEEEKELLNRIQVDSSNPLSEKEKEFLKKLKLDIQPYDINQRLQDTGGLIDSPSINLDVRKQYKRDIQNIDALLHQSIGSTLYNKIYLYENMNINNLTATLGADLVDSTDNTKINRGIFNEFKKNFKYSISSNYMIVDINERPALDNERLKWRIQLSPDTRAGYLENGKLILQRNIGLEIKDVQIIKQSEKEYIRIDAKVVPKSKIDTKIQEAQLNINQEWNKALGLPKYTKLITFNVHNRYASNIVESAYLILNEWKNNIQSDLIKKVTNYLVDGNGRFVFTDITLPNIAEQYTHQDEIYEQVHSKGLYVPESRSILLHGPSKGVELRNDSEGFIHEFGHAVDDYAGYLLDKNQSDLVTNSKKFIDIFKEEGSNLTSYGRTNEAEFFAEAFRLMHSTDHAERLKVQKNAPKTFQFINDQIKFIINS
# Autofluor counter = flagged as autofluorescent in microsphere protease counterscreen; compound autofluorescence counterscreen, microsphere flow cytometry; hits give high values; fluorescence intensity (concentration not given with the values); 3.1% of 360,000 active; AID 624483; in the data active means fluorescence intensity above about 16000; inconclusive means no clear call, values can overlap the other calls
# BoNT-A LC inh2 = BoNT A light chain protease inhibition. multiplex microsphere protease substrate cleavage, flow cytometry. inhibition, % at 10 µM. 0.17% of 360,000 active. AID 588499; further: plate controls were buffer without enzyme for full effect and enzyme alone for no effect
# An asterisk follows results filed as active; i = inactive; ? = inconclusive; / = no result given; + = active, no number. Only some compounds are listed: those with a hit (about 3.5% of all), similar ones and a draw of the others. Unless noted, no stated cut-off is given here; in the data, active means inhibition above about 30%; inconclusive means no clear call, values can overlap the other calls; inactive means below that.
SMILES,BH1578 lux ind,BoNT-F LC inh,Anthrax LF inh2,Autofluor counter,BoNT-A LC inh2
CCn1c(=O)n(CC)c2cc(NC(=O)C(C)c3ccccc3)c(Br)cc21 (configuration not stated),i,22,-8,3634,0
CS(=O)(=O)N1CCC(C(=O)N2CCN(C(c3ccccc3)c3ccccc3)CC2)CC1,-1,-2,3,3375,-2
CNS(=O)(=O)/C=C/c1ccccc1,0,0,-3,7003,-1
CC(C)(C)CC(C)(C)Nc1c(-c2ccc(O)cc2)nc2cnccn12,-1,-1,-2,16574*,-2
CCCCOC(=O)Nc1ccc(S(=O)(=O)Nn2cnnc2)cc1,-1,-20,-5,29599*,?
CCC(C(=O)NCCc1ccccc1OC)n1nc(C)c2c(C)n(-c3ccccc3)nc2c1=O (configuration not stated),i,-4,-3,5908,0
CS(=O)(=O)N1CCC(C(=O)Nc2ccc(Cl)cc2Cl)CC1,-1,-1,-4,3793,0
COc1cccc(OCCN2CCN(c3ncnc4c3cnn4-c3ccccc3)CC2)c1,i,-7,-3,16922*,-2
CC(C)(C)[C@H]1COC(=O)CCCC/C=C\C[C@H](CC(=O)NCCO)C(=O)N1,0,-3,-10,3022,0
COc1ccc2c(C(=O)CN3CCN(c4ccccc4)CC3)c[nH]c2c1,0,-1,-2,24933*,?
O=C(Nc1ccccc1C(=O)N1CCCCC1)C1CCCCC1,1,-1,0,22702*,-2
Cc1ccccc1NC(=O)N1CCCC(c2nc(-c3ccc(C(C)C)cc3)no2)C1 (configuration not stated),0,-3,-3,23120*,0
Cc1ccc(N2CC(C(=O)NCc3ccc4c(c3)OCO4)CC2=O)cc1C (configuration not stated),i,-2,-3,22630*,?
O=C(O)C1C2C=CC(O2)C1C(=O)Nc1ccc(S(=O)(=O)Nc2ccccc2)cc1 (configuration not stated),0,2,0,21995*,4
COc1ccc(-c2c(C(=O)O)nc3ccccc3c2C(=O)O)cc1,0,0,-3,16308*,0
CN(C)c1ccc(NC(=O)CC2NCCNC2=O)cc1 (configuration not stated),3,2,-7,21583*,?
CCSc1cc(C)nc2c(-c3ccc(Cl)cc3)c(C)nn12,0,-4,1,20908*,-3
COc1cc(C2NC(=O)NC(C)=C2C(=O)OC(C)(C)C)ccc1OCC(N)=O (configuration not stated),i,-8,2,21970*,?
O=C(Nc1nc(-c2ccccc2)cs1)c1ccccc1NS(=O)(=O)c1ccc(F)cc1,0,2,1,2484,0
Cc1cc(C)nc(N2CCC(C(=O)NCc3cccs3)CC2)n1,-2,-4,0,23240*,?
COc1ccc(NC(=O)CSc2nc(O)c(Cc3ccccc3)c(=O)[nH]2)cc1,1,1,-1,23050*,?
CC1(c2ccccc2)CC(c2ccccc2)=C(C#N)C(=O)N1 (configuration not stated),-1,5,0,3518,0
O=C1C=C(c2ccc(CO)cc2)C[C@@H](c2ccc(F)cc2)C1,0,-5,1,3537,0
CC(=NCCC1=CCCCC1)c1c(O)n(C)c(=O)n(C)c1=O,-2,0,1,23048*,0
O=C(O)C(Cc1ccc(O)cc1)N1C(=O)c2c(Cl)c(Cl)c(Cl)c(Cl)c2C1=O (configuration not stated),-1,/,/,/,/
SMILES,BH1578 lux ind,BoNT-F LC inh,Anthrax LF inh2,Autofluor counter,BoNT-A LC inh2
CC(COc1cccc2ccccc12)CN1CCN(C)CC1 (configuration not stated),i,-6,-2,24009*,-2
CCOC(=O)c1c(N)nn(C(C)=O)c1-c1ccccc1,i,1,-2,2420,1
COc1cc(OC)cc(C(=O)N2CCC(N3CCCCCC3)CC2)c1,i,-7,-1,19182*,-4
O=C(CSc1nnc(CNc2ccc(F)cc2)o1)N1c2ccccc2Sc2ccccc21,0,0,-3,20080*,2
COc1cccc(N2CCN(c3c4c(nc5ncnn35)CCC4)CC2)c1,i,3,0,22408*,4
CCC(=O)N(c1nnc(SCC(=O)NN2C(=O)NC3(CCCCC3)C2=O)s1)C1CC1,i,-2,-5,3983,0
Cn1c(SCC(=O)Nc2ccc3c(c2)OCO3)nnc1C(F)(F)F,1,9,-4,4329,8
COc1ccc(C2CC(C(F)(F)F)n3nc(C(=O)N(C)Cc4cn(C)nc4C)c(Cl)c3N2)cc1 (configuration not stated),+,-4,4,?,0
CC(=O)c1ccc(NS(=O)(=O)c2ccccc2)cc1,i,-1,3,21657*,-2
Cn1c(=O)c(=O)n(C)c2cc(S(=O)(=O)N3CCN(c4ccc(F)cc4)CC3)ccc21,0,-11,0,2205,0
CN(C)S(=O)(=O)c1ccc(C(=O)NCCC(=O)N2CCCC2)cc1,0,0,0,5063,0
CC(C)[C@H](NS(=O)(=O)c1ccc(Cl)cc1)C(=O)OCC(=O)NCCN1C(=O)CSC1=O,0,-1,2,4284,2
Cc1ccc(-c2nnn(CC(=O)N(Cc3cccs3)C(C(=O)NC3CCCCC3)c3ccco3)n2)o1 (configuration not stated),0,6,-2,3220,0
Cc1onc(-c2ccccc2)c1-c1n[nH]c(=S)n1-c1ccc(C(=O)O)cc1,/,-2,-3,2976,0
COc1ccc(C(=O)CSc2nnc(C3CC3)n2N)cc1,i,0,1,22665*,?
COc1cc2oc(=O)cc(CN3CCN(C(C)=O)CC3)c2cc1Cl,/,-1,0,5594,1
CC(C)CNS(=O)(=O)c1ccc2c(c1)OCCO2,i,0,-1,24162*,-2
CC(C)CC(=O)OCc1cn(-c2ccccc2)nn1,i,-7,0,21300*,-5
O=C(CCSc1ccccc1)Nc1nccs1,i,-2,0,16866*,?
Cc1ccccc1C(=O)NNC(=S)NC(=O)c1ccc(Cl)cc1Cl,i,-9,-1,11749,-1
Cc1ccc(-c2nc(CCN3C(=O)c4ccccc4C3=O)cs2)cc1,i,-4,-5,23490*,?
N#CC1=C(N)N2C(=C(C#N)C13CCCCC3)SC1CCCCC12O (configuration not stated),i,0,-2,22232*,-1
Cc1ccc(C2=NN(CC(=O)O)C(=O)CC2)cc1,i,50*,3,3944,3
COc1ccc(C(=O)NCC(=O)O)cc1,2,-8,-4,17003*,-2
Cc1cc(NC(=O)COC(=O)c2c(C)nn(Cc3ccccc3Cl)c2Cl)no1,0,-4,-7,24183*,-3
Cc1nc2nc(Cc3ccccc3)nn2c(C)c1Cl,-7,3,-3,22300*,3
COc1ccccc1/C=C/C(=O)OC(C)CN1CCOCC1 (configuration not stated),-6,-4,-3,21922*,-3

# From PubChem BioAssay
